This is part of a sample that, as a whole, favours compounds with a hit. Of some 83,000 tested, about 20% had one in any assay.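 96-well plates, one dose, 48 hours. Percent growth reported; active if below 10.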 A number with no mark means an inactive call. Active and inactive are the calls of the source.
How the values were obtained:
Experiment in all cases: NCI-60 one-dose screen, 48 h (100 = growth as untreated, 0 = no growth, -100 = all killed)
RPMI-8226 leukemia = settings: 10 µM unless noted
OVCAR-8 ovarian = settings: 10 µM unless noted
OVCAR-5 ovarian = settings: 10 µM unless noted
OVCAR-4 ovarian = settings: 10 µM unless noted
SK-OV-3 ovarian = settings: 10 µM unless noted
IGROV1 ovarian = settings: 10 µM unless noted
OVCAR-3 ovarian = settings: 10 µM unless noted
HS 578T breast = settings: 10 µM unless noted
NCI/ADR-RES ovarian = settings: 10 µM unless noted
T-47D breast = settings: 10 µM unless noted
BT-549 breast = settings: 10 µM unless noted
MDA-MB-435 melanoma = settings: 10 µM unless noted
SW-620 colon = settings: 10 µM unless noted
MCF7 breast = settings: 10 µM
HCT-116 colon = settings: 10 µM unless noted
HCC-2998 colon = settings: 10 µM unless noted
KM12 colon = settings: 10 µM unless noted

Row | SMILES | growth (RPMI-8226 leukemia) | growth (OVCAR-8 ovarian) | growth (OVCAR-5 ovarian) [%] | growth (OVCAR-4 ovarian) | growth (SK-OV-3 ovarian) | growth (IGROV1 ovarian) | growth (OVCAR-3 ovarian) | growth (HS 578T breast) | growth (NCI/ADR-RES ovarian) | growth (T-47D breast) | growth (BT-549 breast) | growth (MDA-MB-435 melanoma) | growth (SW-620 colon) | growth (MCF7 breast) | growth (HCT-116 colon) | growth (HCC-2998 colon) | growth (KM12 colon) [%]
1 | Cc1cc(Nc2ccc(OCc3ccccc3)cc2)nc2cc(O)ccc12 | 6.65% (active) | 57.1% | 84.3 | 44.5% | 86.9% | 60.5% | 41.3% | 106% | 75.7% | 69.8% | 69.7% | 65.6% | 11% | 39.3% | 30.6% | -34% (active) | 45.6
2 | Cc1ccc(NCCNCC(O)CO)c2c(=O)c3ccccc3sc12 (stereo unspecified) | 34.6% | 14.2% | 46.8 | 34.7% | 31.8% | 24.3% | 29.9% | 33.1% | 26.8% | 53.8% | 63.2% | -26% (active) | -78.7% (active) | -53.6% (active) | -66.1% (active) | -75.1% (active) | 
3 | N[C@@H](CC/[N+]([O-])=N/O)C(=O)O | 101% | 109% | 100 | 105% | 105% | 93.3% | 102% | 98.4% | 103% | 94.4% | 95.2% | 98.4% | 104% | 93.7% | 99.1% | 112% | 
4 | O=S(=O)(c1ccc(NC(=S)NC23CC4CC(CC(C4)C2)C3)cc1)N1CCCCC1 | -11.6% (active) | 82.9% | 94.4 | 86.4% | 106% | 94.3% | 5.73% (active) | 88.8% | 88.2% | 90.5% | 93.8% | 96% | 55.8% | 94.2% | 50.5% | 114% | 
5 | COc1ccc(C2=Nn3c(NN)nnc3SC2)cc1 | 104% | 96.4% | 108 | 101% | 105% | 96% | 111% | 96% | 102% | 96.1% | 108% | 103% | 112% | 91.4% | 112% | 111% | 
6 | O=C(Nc1ccc(-c2nc3ccc(NC(=O)c4ccc(Cl)cc4)cc3[nH]2)cc1)c1ccc(Cl)cc1 | -22.6% (active) | 21.4% | 39.3 | -2.34% (active) | 60.7% | 45.1% | -64.9% (active) | 57.9% | 40.2% | -1.92% (active) | -5.61% (active) | -32.7% (active) | 18.4% | 14.4% | 0.708% (active) | -23% (active) | 39.7
7 | Cn1nc(C(C)(C)C)cc1NC(=O)Cc1ccc(/C=C2\C(=O)Nc3ccccc32)cc1 | 28.7% | 54.6% | 107 | 47.6% | 60.7% | 59% | 64.5% | 74.7% | 66.9% | 14.9% | 35.4% | 56% | 76.8% | 19.2% | 33.6% | 96.3% | 21.7
8 | O=C(CN1C(=O)/C(=C\c2ccc(Cl)cc2)SC1=S)Nc1ncc(Cc2ccc(Cl)cc2)s1 | 102% | 101% | 104 | 105% | 104% | 103% | 108% | 98.9% | 104% | 105% | 113% | 110% | 105% | 94.8% | 107% | 106% | 101
9 | O=C(O)CCC(=O)c1ccc(C2CCCCCC2)cc1 | 95.8% | 102% | 105 | 102% | 103% | 101% | 105% | 102% | 102% | 96.2% | 94.9% | 105% | 107% | 96.6% | 98.5% | 108% | 105
10 | O=C(O)c1cn(C2CC2)c2cc(N3CCN(C(=O)C[n+]4ccccc4)CC3)c(F)cc2c1=O | 106% | 105% | 104 | 89.4% | 110% | 109% | 107% | 99.3% | 105% | 94.2% | 102% | 99.9% | 105% | 101% | 99.3% | 106% | 103
11 | COc1cc([C@@H]2NC(=O)NC(C)=C2C(=O)Nc2nc(-c3ccc(Cl)cc3)cs2)ccc1O | 111% | 102% | 100 | 90.5% | 87.8% | 96.6% | 111% | 101% | 97.2% | 77.1% | 98.8% | 104% | 103% | 103% | 99.3% | 104% | 102
12 | COc1cc(C#N)cc2[nH]c(=O)oc12 | 107% | 112% | 98.8 | 96.9% | 113% | 105% | 106% | 99.1% | 99.6% | 101% | 97% | 97.9% | 101% | 101% | 102% | 105% | 
13 | COc1cccc(/C=C/C(=O)c2c(C)nc3ccccc3c2/C=C/c2ccccc2)c1OC | 6.11% (active) | 21.6% | 36.4 | 46.3% | 89.8% | 20.9% | 2.68% (active) | 37.5% | 10% | 11.2% | 29.4% | 15.1% | 13.2% | 13.9% | 4.08% (active) | 41.1% | 26.6
14 | CC(=Nc1ccccc1)C1=C(O)C(Cc2ccc(F)cc2)NC1=O (stereo unspecified) | 5.55% (active) | 33.3% | 44.9 | 45.5% | 11.7% | 36.7% | -36.9% (active) | 32.1% | 10.6% | 27.7% | 36.8% | -53.7% (active) | 27.4% | 16.3% | 27.5% | 60.4% | 24.5
15 | COc1ccc(C)c2sc(N(Cc3cccnc3)C(=O)c3ccc(C#N)cc3)nc12 | 8.4% (active) | -10.5% (active) | 24.3 | 14.3% | 12.6% | -14.3% (active) | 15.1% | -1.42% (active) | 9.32% (active) | -0.727% (active) | 21.7% | 10.1% | 10.8% | 3.83% (active) | 13.2% | 10.9% | 18.2
16 | Cc1ccc(S(=O)(=O)c2c(COC(=O)c3cccc(C)c3)c(-c3ccccc3)nn2C)cc1 | 78.5% | 88.5% | 115 | -59% (active) | 104% | 80.9% | -77.9% (active) | 99.9% | 106% | -64.3% (active) | 57.1% | -33.7% (active) | -37.2% (active) | -49.2% (active) | 0.235% (active) | 60% | 16.3
17 | COc1ccc(-c2nsc3c2NC(=O)CC3c2ccc3c(c2)OCCO3)cc1 (stereo unspecified) | 31.5% | 35.3% | 37.5 | 36.9% | 3.12% (active) | 49% | -38.6% (active) | 28.4% | 21% | 50.2% | 27.8% | -46.6% (active) | 35.7% | 24.7% | 12.7% | 33.5% | 20.6
18 | O=C(O)CCCN1C(=O)C2C3CCC(C3)C2C1=O (stereo unspecified) | 108% | 103% | 104 | 109% | 103% | 102% | 112% | 115% | 108% | 101% | 107% | 99.7% | 112% | 109% | 108% | 106% | 103
